PubChem BioAssay (EPA / NIEHS)
Results filed as inconclusive are left out. Activity calls are given as the source filed them. How the source made its calls, unless noted: active means hit-call score of the fitted dose curve at least 0.9, where 1 is the maximum; inactive means score below 0.9.

What was measured:
[1] = biological target: Peroxisome proliferator-activated receptor gamma (Homo sapiens) (UniProt P37231); assay: OT_PPARg_PPARgSRC1_0480: Odyssey Thera (OT) 8-hour Protein-Complementation Assay for Peroxisome Proliferator-activated Receptor Gamma / SRC-1 Co-activator (AID 2283387; active means hit-call score of the fitted dose curve at least 0.9, where 1 is the maximum;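 further: nuclear to cytoplasmic split Venus YFP fluorescence ratio reporting PPARg SRC-1 interaction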)
How it was run: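 Protein-fragment complementation in HEK293T: Venus YFP halves (residues 1-158, 159-239, mutated to IFP1/IFP2) fused to PPARg/SRC-1. 8 h exposure; N/C ratio at 488 nm; DMSO negative control.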

[2] = biological target: Peroxisome proliferator-activated receptor gamma (Homo sapiens) (UniProt P37231); assay: OT_PPARg_PPARgSRC1_1440: Odyssey Thera (OT) 24-hour Protein-Complementation Assay for Peroxisome Proliferator-activated Receptor Gamma/ SRC-1 Co-activator (AID 2283388; active means hit-call score of the fitted dose curve at least 0.9, where 1 is the maximum;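 further: nuclear to cytoplasmic ratio of reconstituted Venus YFP fluorescence in fixed imaged cells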)
How it was run: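 Transient HEK293T, YFP fragments 1-158/159-239 (mutant IFP1/IFP2) fused to PPARg/SRC-1; 24 h dosing; fix 4% formaldehyde, Draq5; Opera imaging 488/635 nm; N/C ratio, gain vs DMSO.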

[3] = read-out: Tumor necrosis factor receptor superfamily member 6 (Homo sapiens) (UniProt P25445); assay: LTEA_HepaRG_FAS: Life Technologies and Expression Analysis (LTEA) Assay for Fas cell surface death receptor (FAS) using HepaRG (AID 2283447); details: mRNA level, 48 h; actives raise or lower the signal
How it was run: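 Differentiated human HepaRG cells, pre-cultured 48 h, were exposed in duplicate for 48 h to 8-point half-log concentrations (top 100 uM, 0.5% DMSO) in serum-free induction medium; FAS mRNA measured by qRT-PCR, normalized to ACTB/GAPDH/POLR2A, bidirectional fit versus DMSO.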

[4] = read-out: Fatty acid synthase (Homo sapiens) (UniProt P49327); assay: LTEA_HepaRG_FASN: Life Technologies and Expression Analysis (LTEA) Assay for Fatty Acid Synthase (FASN) using HepaRG (AID 2283448); details: mRNA level, 48 h; actives raise or lower the signal
How it was run: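 Cells were plated, cultured 48 h, switched to serum-free induction medium, then dosed in duplicate (max 100 uM, half-log dilutions, 0.5% DMSO) for 48 h. RNA was then isolated and FASN quantified by qRT-PCR.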

[5] = read-out: Cyclin D2 (CCND2), CCND2 (gene 894); assay: LTEA_HepaRG_CCND2: Life Technologies and Expression Analysis (LTEA) Assay for Cyclin D2 (CCND2) using HepaRG (AID 2283449); details: mRNA level, 48 h; actives raise or lower the signal;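 further: CCND2 transcript measured by TaqMan qRT-PCR and normalised to three housekeeping genes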
How it was run: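 In this HepaRG study, an eight-point concentration series (max 100 uM, 0.5% DMSO) is applied for 48 h. CCND2 mRNA change is derived by qRT-PCR normalised to ACTB, GAPDH and POLR2A.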

[6] = read-out: Cyclin Dependent Kinase Inhibitor 1A (CDKN1A), CDKN1A (gene 1026); assay: LTEA_HepaRG_CDKN1A: Life Technologies and Expression Analysis (LTEA) Assay for Cyclin Dependent Kinase Inhibitor 1A (CDKN1A) using HepaRG (AID 2283450); details: mRNA level, 48 h; actives raise or lower the signal
How it was run: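 Cryopreserved HepaRG cells were plated and cultured 48 h, then switched to serum-free induction medium. Chemicals (eight half-log concentrations, top 100 uM, 0.5% DMSO) were applied for 48 h. Lysates underwent qRT-PCR for CDKN1A with housekeeping normalization.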

[7] = read-out: Cyclin D1 (CCND1), CCND1 (gene 595); assay: LTEA_HepaRG_CCND1: Life Technologies and Expression Analysis (LTEA) Assay for Cyclin D1 (CCND1) using HepaRG (AID 2283451); details: mRNA level, 48 h; actives raise or lower the signal
How it was run: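 Human liver HepaRG line; 48 h dosing, 8 conc. ≤100 uM, 0.5% DMSO; TaqMan qRT-PCR mRNA, 3 housekeeping genes; bidirectional curve fit vs DMSO.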

[8] = read-out: catalase (CAT), CAT (gene 847); assay: LTEA_HepaRG_CAT: Life Technologies and Expression Analysis (LTEA) Assay for catalase (CAT) using HepaRG (AID 2283452); details: mRNA level, 48 h; actives raise or lower the signal;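 on AC50: TaqMan qRT-PCR signal normalized to ACTB GAPDH and POLR2A housekeeping genes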
How it was run: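 Differentiated HepaRG cells in serum-free induction medium were dosed 48 h in duplicate, eight half-log concentrations from 100 uM in 0.5% DMSO. Transcript measured by TaqMan qRT-PCR, normalised to ACTB/GAPDH/POLR2A, fitted bidirectionally against DMSO.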

[9] = read-out: flavin-containing dimethylaniline monooxygenases 3 (FMO3), FMO3 (gene 2328); assay: LTEA_HepaRG_FMO3: Life Technologies and Expression Analysis (LTEA) Assay for flavin-containing dimethylaniline monooxygenases 3 (FMO3) using HepaRG (AID 2283453); details: mRNA level, 48 h; actives raise or lower the signal;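 on AC50: FMO3 transcript by TaqMan qRT-PCR normalized to ACTB GAPDH and POLR2A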
How it was run: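 FMO3 transcript quantified by TaqMan qRT-PCR against three housekeeping genes after 48 h chemical exposure of HepaRG cells. Eight-point half-log series, top 100 uM, 0.5% DMSO vehicle; phenobarbital 1mM induction control; up- or down-regulation fitted.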

[10] = read-out: Cytochrome P450 (CYP1A1), CYP1A1 (gene 1543); assay: LTEA_HepaRG_CYP1A1: Life Technologies and Expression Analysis (LTEA) Assay for Cytochrome P450 (CYP1A1) using HepaRG (AID 2283454); details: mRNA level, 48 h; actives raise or lower the signal
How it was run: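 Induction of CYP1A1 mRNA in a human hepatic cell line was measured 48 h after dosing, with 1 mM phenobarbital as induction positive control and 0.5% DMSO vehicle as baseline for bidirectional curve fitting.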

Sequence of Peroxisome proliferator-activated receptor gamma (Homo sapiens) (P37231 whole entry, looked up, the tested form may be a part): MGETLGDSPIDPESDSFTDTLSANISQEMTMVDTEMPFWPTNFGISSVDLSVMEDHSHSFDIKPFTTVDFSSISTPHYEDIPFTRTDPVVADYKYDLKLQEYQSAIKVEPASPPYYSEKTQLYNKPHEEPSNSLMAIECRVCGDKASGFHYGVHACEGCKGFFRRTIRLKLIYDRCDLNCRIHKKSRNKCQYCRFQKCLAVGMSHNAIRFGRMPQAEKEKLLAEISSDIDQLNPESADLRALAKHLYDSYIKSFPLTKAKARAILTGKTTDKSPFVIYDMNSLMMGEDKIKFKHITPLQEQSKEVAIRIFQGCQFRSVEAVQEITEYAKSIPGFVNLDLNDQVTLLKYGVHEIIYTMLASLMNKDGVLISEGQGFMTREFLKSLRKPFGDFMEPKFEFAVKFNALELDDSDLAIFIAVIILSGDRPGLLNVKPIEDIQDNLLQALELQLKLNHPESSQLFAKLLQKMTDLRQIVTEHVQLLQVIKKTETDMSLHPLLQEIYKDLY
Sequence of Fatty acid synthase (Homo sapiens) (P49327 whole entry, looked up): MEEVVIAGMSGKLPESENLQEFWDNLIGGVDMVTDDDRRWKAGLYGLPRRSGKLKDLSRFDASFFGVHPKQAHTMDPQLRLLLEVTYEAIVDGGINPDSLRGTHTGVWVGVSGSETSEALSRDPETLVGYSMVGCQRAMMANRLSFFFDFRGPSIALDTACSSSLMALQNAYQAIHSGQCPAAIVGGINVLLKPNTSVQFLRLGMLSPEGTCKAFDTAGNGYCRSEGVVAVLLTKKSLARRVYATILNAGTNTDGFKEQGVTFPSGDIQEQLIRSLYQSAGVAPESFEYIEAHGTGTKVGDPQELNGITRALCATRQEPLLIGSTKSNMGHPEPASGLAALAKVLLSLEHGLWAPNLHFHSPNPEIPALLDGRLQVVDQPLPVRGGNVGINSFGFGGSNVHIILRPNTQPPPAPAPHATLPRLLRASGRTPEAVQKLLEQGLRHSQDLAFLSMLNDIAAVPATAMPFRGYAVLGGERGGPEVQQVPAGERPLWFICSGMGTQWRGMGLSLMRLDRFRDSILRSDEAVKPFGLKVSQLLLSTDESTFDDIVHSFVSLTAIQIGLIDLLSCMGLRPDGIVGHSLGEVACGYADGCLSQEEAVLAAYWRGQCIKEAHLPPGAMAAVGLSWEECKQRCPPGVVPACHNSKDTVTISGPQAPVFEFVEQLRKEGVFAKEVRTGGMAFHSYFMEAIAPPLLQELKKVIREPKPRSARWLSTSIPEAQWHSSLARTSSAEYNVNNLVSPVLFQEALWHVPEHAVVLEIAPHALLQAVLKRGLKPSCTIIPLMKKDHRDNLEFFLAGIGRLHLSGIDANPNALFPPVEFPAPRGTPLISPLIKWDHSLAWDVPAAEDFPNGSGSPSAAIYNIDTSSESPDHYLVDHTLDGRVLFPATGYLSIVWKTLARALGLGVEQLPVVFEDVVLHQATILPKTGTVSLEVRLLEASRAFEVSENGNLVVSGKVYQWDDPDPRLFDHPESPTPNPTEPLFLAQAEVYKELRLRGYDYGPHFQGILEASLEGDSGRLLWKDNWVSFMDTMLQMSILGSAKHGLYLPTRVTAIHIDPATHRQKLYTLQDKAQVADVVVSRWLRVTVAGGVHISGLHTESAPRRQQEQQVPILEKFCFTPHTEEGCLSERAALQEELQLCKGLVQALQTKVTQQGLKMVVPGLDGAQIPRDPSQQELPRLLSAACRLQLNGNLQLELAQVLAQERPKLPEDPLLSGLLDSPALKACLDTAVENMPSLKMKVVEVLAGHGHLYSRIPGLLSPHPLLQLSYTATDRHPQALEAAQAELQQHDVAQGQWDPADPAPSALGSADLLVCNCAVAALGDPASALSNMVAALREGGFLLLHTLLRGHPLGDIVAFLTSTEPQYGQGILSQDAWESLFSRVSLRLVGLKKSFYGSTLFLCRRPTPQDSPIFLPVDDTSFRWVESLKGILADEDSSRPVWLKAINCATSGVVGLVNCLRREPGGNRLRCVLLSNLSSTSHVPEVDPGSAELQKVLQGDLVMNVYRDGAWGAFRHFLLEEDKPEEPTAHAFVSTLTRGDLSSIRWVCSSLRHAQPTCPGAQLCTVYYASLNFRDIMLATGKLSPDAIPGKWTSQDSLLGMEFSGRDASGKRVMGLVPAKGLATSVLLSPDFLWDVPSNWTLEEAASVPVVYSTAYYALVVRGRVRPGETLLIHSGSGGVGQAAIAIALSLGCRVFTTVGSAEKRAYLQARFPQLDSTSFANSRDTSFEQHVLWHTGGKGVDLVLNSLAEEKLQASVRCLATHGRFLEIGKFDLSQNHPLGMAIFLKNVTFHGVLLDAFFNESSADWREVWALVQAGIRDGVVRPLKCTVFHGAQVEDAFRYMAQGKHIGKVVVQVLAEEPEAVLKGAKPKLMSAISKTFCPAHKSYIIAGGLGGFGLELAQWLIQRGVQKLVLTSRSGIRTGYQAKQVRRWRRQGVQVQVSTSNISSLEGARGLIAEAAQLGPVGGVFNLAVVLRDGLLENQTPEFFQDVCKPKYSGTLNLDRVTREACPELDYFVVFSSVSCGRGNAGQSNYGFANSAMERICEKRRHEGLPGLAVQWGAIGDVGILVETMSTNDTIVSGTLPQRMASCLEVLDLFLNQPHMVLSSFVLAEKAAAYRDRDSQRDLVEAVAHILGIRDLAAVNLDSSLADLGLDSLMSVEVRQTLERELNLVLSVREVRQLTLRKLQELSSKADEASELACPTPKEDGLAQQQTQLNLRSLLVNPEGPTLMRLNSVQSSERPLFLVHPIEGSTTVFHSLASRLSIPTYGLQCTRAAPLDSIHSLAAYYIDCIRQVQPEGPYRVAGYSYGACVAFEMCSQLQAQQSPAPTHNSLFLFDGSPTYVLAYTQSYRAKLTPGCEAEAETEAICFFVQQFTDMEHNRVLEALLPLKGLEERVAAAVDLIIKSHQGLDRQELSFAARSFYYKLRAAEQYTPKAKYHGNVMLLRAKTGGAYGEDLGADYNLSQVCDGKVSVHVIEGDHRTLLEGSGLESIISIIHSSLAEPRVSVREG

SMILES	outcome [1]	AC50 [2]	outcome [3]	outcome [4]	outcome [5]	outcome [6]	outcome [7]	outcome [8]	outcome [9]	AC50 [10]	outcome [2]	AC50 [3]	AC50 [4]	AC50 [8]	AC50 [9]	AC50 [6]
O=C(NS(=O)(=O)/C=C/c1ccccc1)c1ccc(F)cc1Cl	inactive	50 µM (active)	inactive	inactive	inactive	inactive	inactive	inactive	inactive	50 µM (active)	–	–	–	–	–	–
CCCCCCc1ccc(O)cc1O	inactive	–	inactive	inactive	inactive	inactive	inactive	inactive	inactive	77.7 µM (active)	inactive	–	–	–	–	–
Cc1ccc(C)c(O)c1	inactive	–	inactive	inactive	inactive	inactive	–	inactive	inactive	51.2 µM (active)	inactive	–	–	–	–	–
CC/C(=C\C(=N/O)C(N)=O)C(C)[N+](=O)[O-] (stereo not drawn)	inactive	–	inactive	inactive	inactive	inactive	inactive	inactive	inactive	31.9 µM (active)	inactive	–	–	–	–	–
O=C(O)c1cc(N=Nc2ccc(S(=O)(=O)Nc3ccccn3)cc2)ccc1O	inactive	–	inactive	inactive	inactive	inactive	inactive	inactive	inactive	35.8 µM (active)	inactive	–	–	–	–	–
O=C(OC[C@H]1O[C@@H](OC(=O)c2cc(O)c(O)c(OC(=O)c3cc(O)c(O)c(O)c3)c2)[C@H](OC(=O)c2cc(O)c(O)c(OC(=O)c3cc(O)c(O)c(O)c3)c2)[C@@H](OC(=O)c2cc(O)c(O)c(OC(=O)c3cc(O)c(O)c(O)c3)c2)[C@@H]1OC(=O)c1cc(O)c(O)c(OC(=O)c2cc(O)c(O)c(O)c2)c1)c1cc(O)c(O)c(OC(=O)c2cc(O)c(O)c(O)c2)c1	inactive	–	–	–	inactive	inactive	inactive	–	–	9.36 µM (active)	inactive	7.03 µM (active)	15.2 µM (active)	15.2 µM (active)	9.23 µM (active)	–
Cn1cnc([N+](=O)[O-])c1Sc1ncnc2nc[nH]c12	inactive	–	inactive	inactive	inactive	–	–	–	–	34.8 µM (active)	inactive	–	–	1.69 µM (active)	17.5 µM (active)	4.48 µM (active)
C1N2CN3CN1CN(C2)C3	inactive	–	inactive	inactive	inactive	inactive	inactive	inactive	inactive	51 µM (active)	inactive	–	–	–	–	–
CC1(C)C(=O)N(Br)C(=O)N1Br	inactive	–	inactive	inactive	inactive	inactive	inactive	inactive	inactive	36.8 µM (active)	inactive	–	–	–	–	–
C=CC(=C)CCC=C(C)C	inactive	–	inactive	inactive	inactive	inactive	inactive	inactive	inactive	35 µM (active)	inactive	–	–	–	–	–
CCCC(=O)OCC	inactive	–	inactive	inactive	inactive	inactive	inactive	inactive	inactive	50 µM (active)	inactive	–	–	–	–	–
